Assay results published in PubChem BioAssay (Tox21).
Inconclusive results are not listed. A call without a number means that no potency is given here. Active and inactive are the calls of the source. Calls follow the shape of the dose curve; as a rule, active = well fitted inhibition curve with a large enough effect in the signal ratio in the repeat runs (not every such curve was filed as active); inconclusive = weak or mixed curves, or effect the other way; inactive = no such curve, though single readings can be large or run the other way; the % refers to the signal ratio.

What follows are compounds tested against Vitamin D3 receptor (Homo sapiens) (UniProt P11473) (assay: qHTS assay to identify small molecule antagonists of the vitamin D receptor (VDR) signaling pathway (AID 743223)). Details: VDR-UAS-bla HEK293T, beta-lactamase FRET ratio, 16 h; series mostly up to 61 µM.
Sequence of Vitamin D3 receptor (Homo sapiens) (P11473 whole entry, looked up): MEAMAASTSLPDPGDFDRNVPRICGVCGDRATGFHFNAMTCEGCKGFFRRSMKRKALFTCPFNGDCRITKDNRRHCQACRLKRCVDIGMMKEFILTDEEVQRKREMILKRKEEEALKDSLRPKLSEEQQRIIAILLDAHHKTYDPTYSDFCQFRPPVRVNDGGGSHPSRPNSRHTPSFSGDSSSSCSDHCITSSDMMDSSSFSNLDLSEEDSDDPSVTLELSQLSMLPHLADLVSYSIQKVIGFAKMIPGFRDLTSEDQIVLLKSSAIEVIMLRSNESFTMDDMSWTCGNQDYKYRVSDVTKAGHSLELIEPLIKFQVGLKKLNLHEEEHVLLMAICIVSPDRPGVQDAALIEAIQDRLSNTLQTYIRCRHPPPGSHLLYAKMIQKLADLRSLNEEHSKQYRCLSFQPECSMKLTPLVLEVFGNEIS
Procedure, shortened: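 Antagonist mode: compound added to VDR-bla cells alongside agonist 1alpha,25-dihydroxyvitamin D3 (3 nM final), incubation 16 h at 37C. Read-out is LiveBLAzer FRET fluorescence, 2 h at room temperature.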
For `OCCC1CCCCN1` (configuration not stated), the Potency was “inactive”.
`CC1(C)CCC(C)(C)c2cc(NC(=O)c3ccc(C(=O)O)cc3)ccc21` was tested, and the Potency was “inactive”.
For `CC(=O)N(O)CCCCCNC(=O)CCC(=O)N(O)CCCCCNC(=O)CCC(=O)N(O)CCCCCN`, the Potency was “inactive”.
`FC(F)(F)C(F)(F)C(F)(F)C(F)(F)C(F)(F)C(F)(F)CCI` was tested, and the Potency was “inactive”.
For `CN1CCC(=C2c3ccccc3C=Cc3ccccc32)CC1`, the Potency was “inactive”.
With `O=C(Cl)c1c(Cl)cccc1Cl` the Potency was “inactive”.
In the case of `CC(=O)CC(=O)c1ccccc1`, the Potency was “inactive”.
`C#CCOC(=O)[C@@H](C)Oc1ccc(Oc2ncc(Cl)cc2F)cc1` was tested, and the Potency was “inactive”.
`CCOC(=O)C1=NN(c2ccccc2)C(=O)C1` was tested, and the Potency was “inactive”.
In the case of `CCCCCc1ccc(N)cc1`, the Potency was “inactive”.
For `CN1CCN(C2=Nc3ccccc3Sc3ccc(Cl)cc32)CC1`, the Potency was “inactive”.
`O=C(CCN1CCN2CCCC2C1)N1c2ccccc2Sc2ccc(Cl)cc21` (configuration not stated) was tested, and the Potency was “inactive”.
For `CCCCCOC(=O)COc1cc(N2C(=O)C3=C(CCCC3)C2=O)c(F)cc1Cl`, the Potency was “inactive”.
For `Nc1ccc(C(=O)Nc2ccccc2N)cc1`, the Potency was “inactive”.
For `O=C(O)Cc1sc(-c2ccccc2)nc1-c1ccc(Cl)cc1`, the Potency was “inactive”.
For `CC(C)CCCCCCOC(=O)c1ccc(C(=O)OCCCCCCC(C)C)c(C(=O)OCCCCCCC(C)C)c1`, the Potency was “inactive”.
In the case of `CN(C)CCCNCCCN`, the Potency was “inactive”.
